Source: publication PMC12136788
Positions count from the first letter of the chain named. In all, about 5,800 sequences were measured (“enrichment r”: median about 0.54, highest 2% from about 16 on). The full list was thinned out, with the highest values kept by preference.

B1: chr14:95709946:95710881:-|three_prime_utr|ENSG00000100721|control|control|control (ssRNA)
RNA: GGGAGUUCUACAGUCCGACGAUCUCUGGGAGGAAUGGACAGACAGAGGAUGAGCUCUACCCAGGGCCUGCAGGACCUGCCUGUAGCCCACUCUGCUCGCCUUAGCACUACCACUCCUGCCAAGGAGGAUUCCAUUUGGCAGAGCAACAGAGGAUUGAGCAUCA
B2: chr5:138873012:138874556:-|CDS|ENSG00000146006|control|control|control (ssRNA)
RNA: GGGAGUUCUACAGUCCGACGAUCUUUAUUAUUUUUAUAGUGUUCAUCUCCAGGAAGUGCUGCCCUCCCACUUUAAGAAGAAUUAGGCAGUGCUCAAUGGUUCAGAACCACAGGCAGCUCCGAUCCCAAACACGACUCCAUAUGCAACAGAGGAUUGAGCAUCA
B3: chr5:72207278:72207408:+|3pUTR|ENSG00000131711|msi1_unk|total|mutant (ssRNA)
RNA: GGGAGUUCUACAGUCCGACGAUCAGAGAACAAUGACCUCAUUUUAUUUUCUAUGUCCGUUAUUUAUUUCAAAAUUAACAUUUCCGUUGAUUUUUGUCUGAUAAGUCUAUGUUUUGCACUGCUAACUAUGAUGAGGGUUUAAAACAACAGAGGAUUGAGCAUCA
B4: chr1:93866283:93869944:-|three_prime_utr|ENSG00000067334|control|control|control (ssRNA)
RNA: GGGAGUUCUACAGUCCGACGAUCUUUAUUUACUUAUUAAAGACGUUUGGAAAACUAACACCAUCAUCUAAAUUAAUUUACCAUAGACUGGCCCUGUUCAUACAGGAAUUUGUAUUUGGAAAAAGUUGAUUUGAGAAUCGAUUACAACAGAGGAUUGAGCAUCA
B5: chr16:30603633:30603734:-|3pUTR|ENSG00000156853|unk|total|mutant (ssRNA)
RNA: GGGAGUUCUACAGUCCGACGAUCGUUAAGUACCACAUUCUCCUCUAAACCUUGCCUACGACAUGUUUAAUACUUCAUCUACACCGCAGCCCUUCAGAUAAUCACAACCACUUUGCCCCCAAGUUUUCAGGUUAAGCCGCAUGACAACAGAGGAUUGAGCAUCA
B6: chr2:32224452:32224765:-|three_prime_utr|ENSG00000091106|control|control|control (ssRNA)
RNA: GGGAGUUCUACAGUCCGACGAUCUCGUGUGAGCAGUGAUGGAUGGCUUGCCUUCAUGGGUGUAUUUGAGAAUCUUAAGCAAUUAGUGUUUUUUGACUUUAGUACUAAAGAAUUUCUACCUGAUCCAGCAUUAGUCAGAAAACUCAACAGAGGAUUGAGCAUCA
B7: ENSG00000198589:be:win_6851|CDS|ENSG00000198589|bound_else_gene|NA|bound_elsewhere_windowed (ssRNA)
RNA: GGGAGUUCUACAGUCCGACGAUCAAGUUCCAAAGUUUCACUAUGGUACUCAUUACUCAACUGCAAGUUUUGUUCUUGCAUGGCUGCUAAGAAUAGAACCCUUUACAACUUAUUUCCUAAAUUUGCAAGGAGGCAAAUUUGAUCCAACAGAGGAUUGAGCAUCA
B8: chr9:15474029:15474130:-|CDS|ENSG00000164985|unk|FALSE|unique (ssRNA)
RNA: GGGAGUUCUACAGUCCGACGAUCAAGAAAAGAGCCGGAUAAAAAAGAGGGGAAGAAAGAAGUUGAAUCAAAAAGGAAAAAUUUAGCUAAAACAGGGGUUACUUCAACCUCCGAUUCUGAAGAAGAAGGAGAUGAUCAAGAAGGCAACAGAGGAUUGAGCAUCA
B9: chr12:57516587:57516808:-|three_prime_utr|ENSG00000175197|control|control|control (ssRNA)
RNA: GGGAGUUCUACAGUCCGACGAUCCCCCCACUUGGGCCACACUACCCACCUUUCCCAGAAGUGGCUACUGACUACCCUCUCACUAGUGCCAAUGAUGUGACCCUCAAUCCCACAUACGCAGGGGGAAGGCUUGGAGUAGACAAACAACAGAGGAUUGAGCAUCA
B10: chr5:141515350:141515460:-|3pUTR|ENSG00000131504|msi1_unk|FALSE|overlapping (ssRNA)
RNA: GGGAGUUCUACAGUCCGACGAUCCUCAGCUUUCCAUCCCCAGCUAGGAAGAAAGAAUGGCACUCUUGGGCUUGGCCCAGAAUUAGAGUUAUUAGAGCAAGAGAGAGCUUAGGAAGCAUGAGGGCAACUAUAGUGAGGCCUUAUCAACAGAGGAUUGAGCAUCA
B11: chr5:138184526:138184629:+|CDS|ENSG00000112984|unk|FALSE|unique (ssRNA)
RNA: GGGAGUUCUACAGUCCGACGAUCGUGCAUGCCCCACCUAUGCAACUGGGAUUCCCAUCCCUGCACUCGUUCAUCAAGGAACAUAGUCUUCAGGUAUCCCCCAGCUUAGAGAAAGGGGCUAAGGCAGACACAGGCCUUGAUGAUCAACAGAGGAUUGAGCAUCA
B12: chr8:42175261:42175472:-|3pUTR|ENSG00000104368|msi1|total|mutant (ssRNA)
RNA: GGGAGUUCUACAGUCCGACGAUCGUAUUCCUUUUGUGUACAGUGUGUAAAGUGUAAAUCCUUUUUCUUUAUAAACUUCCGAGCCGCAUGAGAGAAUUGUAUCAUUUGAACAACCCGGCUUCAGCAUAUUUACCGCAAUCCAUGCAACAGAGGAUUGAGCAUCA
B13: chr7:80742675:80742739:-|3pUTR|ENSG00000075223|msi1_unk|FALSE|overlapping (ssRNA)
RNA: GGGAGUUCUACAGUCCGACGAUCGUAGCUUGACAAUUCAGUGACUUAAUAUCUAUUCCAUUUGUAUUGUACAUAAAAUUUUCUAGAAAUACACUUUUUUCCAAAGUGUAAGUUUGUGAAUAGAUUUUAGCAUGAUGAAACUGUCAACAGAGGAUUGAGCAUCA
B14: chr8:6757792:6757893:+|3pUTR|ENSG00000155189|msi1|FALSE|unique (ssRNA)
RNA: GGGAGUUCUACAGUCCGACGAUCAUUUAUUACAACUUGACAGCUCCAAGCUCUUAUUACUAAAGUAUUUAGUAUCUUGCAGCUAGUUAAUAUUUCAUCUUUUGCUUAUUUCUACAAGUCAGUGAAAUAAAUUGUAUUUAGGAACAACAGAGGAUUGAGCAUCA
B15: chr8:42175261:42175472:-|3pUTR|ENSG00000104368|msi1|FALSE|unique (ssRNA)
RNA: B12 RNA with C78U, C79A, C83U, C84A, C114U, C115A, C132U, C133A
B16: chr5:141515350:141515460:-|3pUTR|ENSG00000131504|msi1_unk|total|mutant (ssRNA)
RNA: B10 RNA with U44C, A45C, U83C, A84C, U92C, A93C, U109C, A110C, U130C, A131C
B17: chr5:132696315:132696416:-|3pUTR|ENSG00000131437|msi1|FALSE|unique (ssRNA)
RNA: GGGAGUUCUACAGUCCGACGAUCGUUGUACUACUACUCUUCAAUUGUACUGUGCAGGGAAGUUGGGGGAACAGUUCAUACUAUAGAGAGUUACAGUUUAGAUGUAUGUGUAAAUCGAUUAGCUAUUUAUCCAACUACUGUAUACAACAGAGGAUUGAGCAUCA
B18: chr5:132696315:132696416:-|3pUTR|ENSG00000131437|msi1|total|mutant (ssRNA)
RNA: B17 RNA with U83C, A84C, U98C, A99C, U119C, A120C
B19: chr4:65323451:65323552:-|3pUTR|ENSG00000145242|msi1|total|mutant (ssRNA)
RNA: GGGAGUUCUACAGUCCGACGAUCAUCAAGAAAAAGUACAAUACAGGGUGUAUAUUUAUUUUUUGUGUUAUAAAGUUUACUUUCCGUUGCUCUUCCCGAGAUUAUCCGGUAAUAAAUGUGUAUAUACUGUAUAAUUUGCAAUAUCAACAGAGGAUUGAGCAUCA
B20: chr8:103332422:103332528:+|3pUTR|ENSG00000164930|msi1|FALSE|unique (ssRNA)
RNA: GGGAGUUCUACAGUCCGACGAUCUUUUUUAACAUUUAGAAUAUUACAUUUUGUAUUAUACAGUACCUUUCUCAGACAUUUUGUAGAAUUCAUUUCGGCAGCUCACUAGGAUUUUGCUGAACAUUAAAAAGUGUGAUAGCGAUACAACAGAGGAUUGAGCAUCA
B21: chr8:103332422:103332528:+|3pUTR|ENSG00000164930|msi1|total|mutant (ssRNA)
RNA: B20 RNA with U36C, A37C, U83C, A84C, U106C, A107C, U136C, A137C

Molecular target: MSI1 full-length (mouse, UniProt Q61474 1-362)
Test: nsRBNS (natural sequence RNA bind-n-seq); RBNS binding buffer (assumed for nsRBNS): 25 mM Tris pH 7.5, 150 mM KCl, 3 mM MgCl2, 0.01% Triton X-100, 500 ug/ml BSA, 20 U/ml SUPERase-In, 4 C; UNK is unkempt and MSI1 is Musashi-1; names of the RNAs are library labels; protein concentration not given here; high values mean tight binding

Chain of MSI1 full-length (Q61474 whole entry): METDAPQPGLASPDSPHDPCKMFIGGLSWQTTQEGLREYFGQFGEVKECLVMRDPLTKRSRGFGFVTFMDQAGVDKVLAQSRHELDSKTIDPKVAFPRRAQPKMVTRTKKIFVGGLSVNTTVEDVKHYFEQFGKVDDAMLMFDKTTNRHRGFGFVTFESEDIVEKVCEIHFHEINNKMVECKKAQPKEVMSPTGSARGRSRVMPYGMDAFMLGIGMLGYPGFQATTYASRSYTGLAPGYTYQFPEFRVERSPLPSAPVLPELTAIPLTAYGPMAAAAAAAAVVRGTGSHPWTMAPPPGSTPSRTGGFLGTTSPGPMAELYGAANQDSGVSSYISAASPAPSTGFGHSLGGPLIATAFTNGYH

| Binder | binding signal |
| --- | --- |
| B1 | 0.347 enrichment R |
| B2 | 1.88 enrichment R |
| B3 | 0.411 enrichment R |
| B4 | 0.451 enrichment R |
| B5 | 1.38 enrichment R |
| B6 | 3.3 enrichment R |
| B7 | 0.297 enrichment R |
| B8 | 0.83 enrichment R |
| B9 | 0.549 enrichment R |
| B10 | 28.2 enrichment R |
| B11 | 0.612 enrichment R |
| B12 | 0.424 enrichment R |
| B13 | 6.36 enrichment R |
| B14 | 1.46 enrichment R |
| B15 | 33.5 enrichment R |
| B16 | 0.337 enrichment R |
| B17 | 19.9 enrichment R |
| B18 | 0.609 enrichment R |
| B19 | 1.51 enrichment R |
| B20 | 51.5 enrichment R |
| B21 | 0.818 enrichment R |
